What all share (assay): Primary qHTS to identify gynecologic anti-cancer compounds using libraries of approved drugs and bioactive compounds (AID 1345084); further: nearly all actives have a fitted effect of over 55% in size
What all share (conditions): Gynecologic cancer cell panel viability, ATPlite luminescence, 48 h; series mostly up to 57.5 µM

The test system of experiment [1] is PA-1. The procedure, abridged: (§1)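 Five-concentration response, 48 h; readout is ATP-driven luciferase luminescence.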
Experiment [2] concerns SKOV3. The procedure, abridged: as §1
For experiment [3], the system named is Tov-21-G. The procedure, abridged: as §1
Experiment [4] has as its system Tov112D. In short, it runs like this:
as §1

Records with an inconclusive call do not appear. Unmarked numbers belong to inactive results. Calls of active or inactive are those of the source. The call rests on the fitted dose curve; in most records, active means well fitted cell-killing curve with a large enough effect; inconclusive means small, poorly fitted or top-dose-only effect, or effect the other way; inactive means flat fitted curve, though single readings scatter.
On the % scale 0 is the no-effect control and ±100 the full control effect; potency means the concentration at half of the fitted maximal effect.

As for `COC(=O)[C@]1(Cc2ccc(O)c(CC=C(C)C)c2)OC(=O)C(O)=C1c1ccc(O)cc1`, the Potency entry in experiment [1], in experiment [2], in experiment [3] and in experiment [4] was “inactive” throughout.
Consider `CC(=O)NCC1CN(c2ccc(-c3ccc(CNCc4cn[nH]n4)cc3)c(F)c2)C(=O)O1` (stereo not drawn), for which the Potency entry in experiment [1], in experiment [2], in experiment [3] and in experiment [4] was “inactive” each time.
`Cc1cn(-c2cc(NC(=O)c3ccc(C)c(Nc4nccc(-c5cnccn5)n4)c3)cc(C(F)(F)F)c2)cn1`: the Potency entry in experiment [1], in experiment [2], in experiment [3] and in experiment [4] was “inactive” throughout.
Consider `CCC/C=C1\OC(=O)C2=C1CCC(O)C2O` (stereo not drawn), for which the Potency result in experiment [1], in experiment [2], in experiment [3] and in experiment [4] was “inactive” each time.
On to `Cc1occc(=O)c1O[C@@H]1O[C@H](CO[C@@H]2OC[C@](O)(CO)[C@H]2O)[C@@H](O)[C@H](O)[C@H]1O`, for which the Potency result in experiment [1], in experiment [2], in experiment [3] and in experiment [4] was “inactive” in each case.
With `COC(=O)C1=COC(OC2OC(CO)C(O)C(O)C2O)C2C(C)C(OC(C)=O)C(OC(=O)c3ccccc3)C12` (stereo not drawn), the Potency result in experiment [1], in experiment [2], in experiment [3] and in experiment [4] was “inactive” throughout.
Take `OC[C@H]1O[C@@H](OCCc2ccccc2)[C@H](O[C@@H]2OC[C@@H](O)[C@H](O)[C@H]2O)[C@@H](O)[C@@H]1O`: the Potency result in experiment [1], in experiment [2], in experiment [3] and in experiment [4] was “inactive” throughout.
For the compound `NC1=NC2(c3cc(NC(=O)c4ccc(F)cn4)ccc3F)COCC2CS1` (stereo not drawn), the Potency entry in experiment [1], in experiment [2], in experiment [3] and in experiment [4] was “inactive” each time.
As for `CC1=CC23[C@H](C=C(C(=O)O)[C@@H]2COC(=O)[C@]3(O)CO)[C@@H]1C` (stereo partly drawn), the Potency entry in experiment [1], in experiment [2], in experiment [3] and in experiment [4] was “inactive” in each case.
Regarding `C[C@@H]1C(=O)O[C@H]2[C@H]1CC[C@@]1(C)C(=O)C=C[C@@](C)(O)[C@H]21`, the Potency result in experiment [1], in experiment [3] and in experiment [4] was “inactive” throughout.
For the compound `COC(=O)C1=CO[C@@H](O[C@@H]2O[C@H](CO)[C@@H](O)[C@H](O)[C@H]2O)[C@@H]2C(C)CC(=O)[C@]12O` (stereo partly drawn), the Potency entry in experiment [1], in experiment [3] and in experiment [4] was “inactive” each time.
For the compound `C[C@@H]1O[C@@H](O[C@@H]2\C=C/C=C\C=C/C=C\C[C@H](C)OC(=O)/C=C\[C@H]3O[C@@H]3C[C@H](O)C[C@]3(O)C[C@@H](O)[C@@H](C(=O)O)[C@H](C2)O3)[C@H](O)[C@H](N)[C@@H]1O`, the Potency entry in experiment [1], in experiment [3] and in experiment [4] was “inactive” throughout.
For the compound `CC1(C)CC[C@]2(C(=O)O[C@@H]3O[C@H](CO[C@@H]4O[C@H](CO[C@@H]5O[C@H](CO)[C@H](O)[C@H](O)[C@H]5O)[C@@H](O)[C@H](O)[C@H]4O)[C@@H](O)[C@H](O[C@@H]4O[C@H](CO)[C@@H](O)[C@H](O)[C@H]4O)[C@H]3O)[C@H](O)C[C@]3(C)C(=CCC4[C@@]5(C)CC[C@H](O[C@@H]6OC[C@@H](O)[C@H](O)[C@H]6O)[C@@](C)(C(=O)O)C5CC[C@]43C)[C@@H]2C1` (stereo partly drawn), the activity change, negative = cytotoxicity is 14% [at 6.55 µM] in experiment [1], 9.11% [at 6.55 µM] in experiment [3] and 3.01% [at 6.55 µM] in experiment [4].
Turning to `C/C(=C\C(=O)C(C)C1CCC2C3=C(CCC21C)C1(C)CCC(=O)C(C)(C)C1(O)CC3)C(C)(C)O` (stereo not drawn), the Potency entry in experiment [1], in experiment [3] and in experiment [4] was “inactive” each time.
For the compound `COc1ccc([C@H]2OC[C@H]3[C@@H]2CO[C@@H]3c2ccc(O[C@@H]3O[C@H](CO)C(O)[C@H](O)[C@H]3O)c(OC)c2)cc1OC` (stereo partly drawn), the Potency entry in experiment [1], in experiment [3] and in experiment [4] was “inactive” throughout.
For `CNC(C)C(=O)NC(C(=O)N1CCCC1C(=O)Nc1cccc2ncccc12)C(C)C` (stereo not drawn), the Potency entry in experiment [1] and in experiment [4] was “inactive” in each case. Besides, the Potency in experiment [2] was 7.94 µM (active).
`CC(NC(=O)[C@H](Cc1ccccc1)NC(=O)OCc1ccccc1)C(=O)CF` (stereo partly drawn): the Potency result in experiment [1], in experiment [3] and in experiment [4] was “inactive” in each case.
With `C[C@@H]1C[C@H]2OC(=O)[C@@]3(C)CCC[C@](C)(C23)[C@@]1(O)CCC1=CC(=O)OC1O` (stereo partly drawn), the Potency entry in experiment [1], in experiment [3] and in experiment [4] was “inactive” throughout.
Consider `C/C=C/C=C/C=C/C(=O)O[C@@H]1C=C(CO)[C@](O)(CO)[C@@]2(C)CCCC(C)(C)[C@H]12`, for which the Potency entry in experiment [1], in experiment [3] and in experiment [4] was “inactive” throughout.
For `C[C@@H]1O[C@@H](O[C@H]2[C@@H]3C=CO[C@@H](O[C@@H]4O[C@H](CO)[C@@H](O)[C@H](O)[C@H]4O)[C@@H]3[C@@]3(CO)O[C@@H]23)[C@H](O)[C@H](OC(=O)/C=C/c2ccc(O)c(O)c2)[C@H]1O`, the Potency entry in experiment [1] and in experiment [3] was “inactive” each time.
As for `COc1cccc(CNc2ccc(S(=O)(=O)Nc3nc4ccccc4s3)cc2)c1O`, the Potency result in experiment [1], in experiment [3] and in experiment [4] was “inactive” throughout.
With `COc1ccc(C(=O)CC(=O)O)c2c1C=CC(C)(C)O2`, the Potency entry in experiment [1], in experiment [3] and in experiment [4] was “inactive” in each case.
On to `CCOC(=O)c1ccc(NC2CCCCC2)c(N)c1`, for which the Potency result in experiment [1], in experiment [3] and in experiment [4] was “inactive” in each case.
On to `C[C@@H](CC[C@@H]1[C@@]2(C)CCCC(C)(C)C2CC[C@@]1(C)O)CC(=O)O` (stereo partly drawn), for which the Potency result in experiment [1], in experiment [3] and in experiment [4] was “inactive” throughout.
For `C[C@@H]1CC[C@]2(C(=O)O[C@@H]3O[C@H](CO[C@@H]4O[C@H](CO)[C@@H](O)[C@H](O)[C@H]4O)[C@@H](O)[C@H](O)[C@H]3O)CC[C@]3(C)C(=CCC4[C@@]5(C)CC[C@H](O)[C@](C)(C(=O)O)C5CC[C@]43C)[C@@H]2[C@]1(C)O` (stereo partly drawn), the activity change, negative = cytotoxicity in experiment [1] is 3.28% [at 11.6 µM]; in experiment [3] it was 4.06% [at 11.6 µM]; in experiment [4] it was -2.64% [at 11.6 µM].

The values are drawn from PubChem BioAssay (NCATS).
